In the library only some 21% were active in any assay of this set; here they are far more common.
NS1 function inh – blocks influenza NS1 protein function; 270,000 compounds, 0.4% hits; Potency, µM (top dose mostly 46.1 µM), inactives show top-dose activity, positive = more growth; also: potency is read from the fitted curve at half-maximal effect; actives are rising curves; nearly all actives have a fitted effect of over 50% in size
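In this qHTS, NS1 from influenza A is expressed in budding yeast, where it slows growth. Cells are switched from glucose to 2% galactose medium (pH 6.0, -URA), treated with compound, and growth recovery is read at OD600.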
Pf growth 96h – inhibits malaria parasite growth, 96 h; P. falciparum luciferase reporter growth, 96 h; 320,000 compounds, 6.9% hits; Potency, µM (series often up to 28.7 µM), for the others: top-dose activity change, negative = inhibition, actives largely listed as inhibitors; AID 504834; active = well fitted inhibition curve with a large enough effect; inconclusive = small, poorly fitted or top-dose-only effect, or another doubt; inactive = no such curve, though single readings can be large or run the other way; also: potency is read from the fitted curve at half-maximal effect; % is scaled to controls: 0 for no effect and ±100 for the full control effect
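P. falciparum expressing integrated firefly luciferase, in erythrocytes at 2% hematocrit, 0.05% parasitemia, incubated with compounds 96 h at 37 C, 5% CO2. Growth inhibition read as loss of luminescence; two-generation exposure targets delayed-death apicoplast inhibitors.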
Cycloheximide cs – counter-screen hit for Shiga toxin inhibitors, cycloheximide | cell reporter, cycloheximide protein synthesis inhibition counterscreen | max response, % | 300,000 compounds, 12% hits | AID 2314; in the data active = max response mostly above about 13%, no sharp cut-off; inactive = mostly below about 14%; also: read at 38.3 µM for the half of the compounds with a filed dose; 0% is about no effect
Shiga toxin inh – blocks Shiga toxin action in Vero cells | Vero cells, Shiga toxin protein synthesis inhibition reporter | inhibition, % at 38.7 µM | 290,000 compounds, 9.2% hits; in the data active = inhibition mostly above about 28%, no sharp cut-off; inactive = mostly below about 43%; also: 0% is about no effect
SARS PLpro yeast – inhibitors of SARS-CoV papain-like protease in yeast; S. cerevisiae expressing SARS-CoV PLpro, growth rescue; AID 485353; 330,000 compounds, 0.19% hits; Potency, µM (top dose mostly 32.9 µM), inactives show at the highest dose activity, positive = growth rescue, hits mostly activators; also: potency is read from the fitted curve at half-maximal effect; 0% is about no effect; nearly all actives have a fitted effect of over 55% in size
Pf growth 48h – P. falciparum growth inhibition at 48 hours (one generation); 310,000 compounds, 5.9% hits; P. falciparum luciferase growth in erythrocytes, 48 h; Potency, µM (titrated, usually from 28.7 µM), inactives show at the highest dose activity change, negative = inhibition, actives largely listed as inhibitors; active = well fitted inhibition curve with a large enough effect; inconclusive = small, poorly fitted or top-dose-only effect, or another doubt; inactive = no such curve, though single readings can be large or run the other way; also: potency is read from the fitted curve at half-maximal effect; % is scaled to controls: 0 for no effect and ±100 for the full control effect
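Compounds are pin-transferred into medium, infected erythrocytes (2% hematocrit, 0.1% parasitemia final) are added, and plates sit one parasite generation at 37 C in 5% CO2. Detection reagent is then added and luminescence measured.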
The depositor's hits bear a star; ? = inconclusive; . = no result given; [ ] = another dose, or the depositor's remark. Unless noted, calls follow the shape of the full dose curve.

SMILES	NS1 function inh	Pf growth 96h	Cycloheximide cs	Shiga toxin inh	SARS PLpro yeast	Pf growth 48h
Cc1ccc(-c2nnnn2C2C/C(=N\NC(N)=S)C3OCC2O3)cc1 (configuration not stated)	.	?	19.9*	39.2	6.0%	8.4%
CCOC(=O)c1ccc2ncc(-c3ccccc3)nc2c1	.	14.8%	45.7*	122.8*	-0.7%	383.6%
O=C(NC1CCS(=O)(=O)C1)c1ccc(Br)o1 (configuration not stated)	-0.1%	36.8%	-7.1	-3.8	-0.9%	41.1%
Cc1ccc(-n2c(=O)c3ccccc3n(CC(=O)C(C)(C)C)c2=O)cc1	.	?	-2.5	26.5	3.3%	2.2%
CCOC(=O)c1csc(NC(=O)c2cc(=O)c3ccccc3o2)n1	.	0.0738µM*	29.3	23.7	7.6%	3.6%
CNC(=O)CSc1nc2cccnc2n1-c1ccc(F)cc1	27.6%	?	-1.6	-1.6	-2.7%	-25.4%
O=C(c1ccc([N+](=O)[O-])o1)N1CCN(c2nc3c(F)cc(F)cc3s2)CC1	.	0.329µM*	.	.	0.8%	1.04µM*
CCOc1ccccc1C=Nc1ccccc1C(=O)Nc1ccccc1	7.7%	71.2%	16.1*	68.4*	-2.2%	9.8%
CCc1ccc(N2C(=O)CC(NNc3nc4ccccc4s3)C2=O)cc1 (configuration not stated)	4.0%	?	-6.2	-13.6	-13.5%	-0.7%
CCN(CC)CCNC(=O)c1cc2c(s1)-c1ccccc1SC2	-1.7%	311.1%	10.3	-6.6	-0.9%	0.0%
CCCCn1c(=O)c(C=Nc2ccc(Cl)cc2)c(O)n(Cc2ccco2)c1=O	10.1%	9.28µM*	-3.5	-11.9	1.7%	8.28µM*
O=C(O)CNC(=S)NCc1ccccc1	14.1%	20.4%	-2.1	-3.5	1.1%	13.1µM*
Nc1nc2c(s1)COc1ccccc1-2	-64.7%	31.1%	13.7*	42.5	-6.5%	42.3%
COCCNC(=O)C1(S(=O)(=O)c2ccccc2)CC=CC1	-5.1%	37.6%	12.8*	25.3	2.0%	38.5%
Cc1ccc(-c2nc3ccccc3o2)cc1NC(=S)NC(=O)c1cccs1	-2.9%	35.8%	32.4*	97.6*	2.8%	103.8%
CCOC(=O)C1CCCN(C(=O)c2ccc3oc(CCc4ccccc4)nc3c2)C1 (configuration not stated)	-15.2%	?	39.4*	38.1	-0.8%	8.0%
COc1cc(Cl)ccc1OCc1cc(C(=O)N(C)C2CCOC2)no1 (configuration not stated)	4.9%	?	37.0*	59.7*	-6.9%	9.5%
O=C(CNC(=O)c1ccco1)NCC(=O)OCC(=O)c1ccc(Cl)c([N+](=O)[O-])c1	4.0%	33.1%	-1.1	-6.5	-2.5%	12.1%
c1ccc(C2Nc3ccccc3-c3nc4ccccc4n32)nc1 (configuration not stated)	-5.3%	5.4%	-3.8	-10.6	12.5%	41.3%
c1ccc(-c2n[nH]c(-c3ccccn3)n2)cc1	-55.8%	.	24.2*	62.7	-10.1%	191.2%
CC1C=CCC2C(=O)N(c3cccc(C(=O)Nc4ccc(Br)cc4)c3)C(=O)C12 (configuration not stated)	15.5%	5.0%	6.4	21.6	-5.3%	44.8%
CCOc1cc(C2C(C#N)=C(N)SC(N)=C2C#N)ccc1OCCN1CCOCC1	6.5%	.	0.9	0.3	2.1%	9.28µM*
FC(F)(F)c1ccc(Sc2nnc(-c3cccs3)n2CC2CCCO2)nc1 (configuration not stated)	-3.1%	.	1.5	-8.3	1.4%	0.0%
CCOC(=O)C1CCN(C(=O)c2ccc(OC)cc2OC)CC1	-3.1%	13.1µM*	1.0	-9.1	3.1%	4.1%
O=C(NC(=S)Nc1ccccc1)c1csnn1	5.5%	?	22.1*	26.8	-7.6%	-2.6%
SMILES	NS1 function inh	Pf growth 96h	Cycloheximide cs	Shiga toxin inh	SARS PLpro yeast	Pf growth 48h
C/C(=N\NC(=O)CNc1cccc(C(F)(F)F)c1)c1cccs1	.	33.4%	6.5	13.9	-0.5%	3.2%
CC1CCCN(CCCNS(=O)(=O)c2cc(Br)cc3c2N(C(=O)C2CC2)CC3)C1 (configuration not stated)	16.0%	21.4%	1.3	24.7	0.6%	-4.9%
CCOc1ccc2nc(N3C(=O)C(O)=C(C(=O)c4ccco4)C3c3ccco3)sc2c1 (configuration not stated)	.	-2.3%	.	.	-0.7%	53.3%
CN(Cc1ccco1)C(=O)CN1C(=O)NC(c2ccccc2)(c2ccccc2)C1=O	.	?	.	.	-5.1%	?
COc1ccc(CNc2cc(C)nc3ccc(OC)cc23)cc1	17.3%	-20.6%	-4.8	-10.4	19.5%	?
Fc1ccc(C2CCCN2Cc2nc(Cc3ccccc3F)no2)cc1 (configuration not stated)	-10.3%	?	12.6*	18.6	-4.2%	?
CC(C)Nc1nc2n(c(=O)n1)CCN2C(C)C	5.1%	11.2%	-1.1	-2.6	?	3.6%
COc1ccccc1-n1c(SCC(=O)N2CCc3ccccc32)nc2c(c1=O)SCC2	?	?	9.4	-3.3	2.4%	11.7µM*
COc1cc(C2C(C#N)=C(N)N(N(C)C)C3=C2C(=O)CCC3)ccc1O (configuration not stated)	7.0%	59.4%	-0.6	-4.1	1.9%	0.7%[0.00184 µM]
COCCCNc1nc2cc(OC)c(OC)cc2c2nc(-c3ccccc3)nn12	0.1%	-1.9%	6.1	-5.7	-0.8%	0.294µM*
Cc1ccc(NC(=S)Nc2ccccn2)c(C)c1	-6.8%	?	47.6*	81.6*	-2.2%	57.9%
CCn1cc(C(=O)N2CCc3ccccc3C2)c(=O)c2cc(S(=O)(=O)N3CCCCC3)ccc21	16.6%	-25.9%	-1.8	16.1	-0.6%	?
COc1cc2c3nnc(-c4ccccc4)c-3cn(Cc3ccc(F)cc3)c2cc1OC	0.6%	?	-6.6	-6.8	-0.9%	-36.8%[1.15 µM]
CCOc1ccccc1C(=O)Nc1nnc(C(C)C)s1	-9.2%	1.1%	6.4	14.1	2.2%	.
O=C(CN1CCCC1c1cccs1)N1CCN(S(=O)(=O)c2cccc(F)c2)CC1 (configuration not stated)	.	?	.	.	-30.4%	?
O=C(NCc1ccco1)C(=O)c1c[nH]c2ccccc12	-10.5%	25.4%	31.0*	54.0*	-2.4%	19.0%
CCOC(=O)C1CCCN(C(=O)c2cc(S(=O)(=O)N3CCCCCC3)ccc2OC)C1 (configuration not stated)	.	9.28µM*	.	.	-0.2%	9.28µM*
COc1ccc(CCN2CC(C(=O)N3CCCCCC3)CCC2=O)cc1 (configuration not stated)	9.8%	-8.4%	15.2	-29.0	23.0%	11.1%
CC1(OC(=O)C2CCCC2)C(=O)C=C2C=C(c3ccsc3)N(CCc3ccccn3)C=C2C1=O (configuration not stated)	0.5%	?	2.6	43.4	0.3%	?
Oc1[nH]c2ccccc2c1N=Nc1c(F)c(F)c(Cl)c(F)c1F	1.9%	?	0.2	0.8	-1.3%	11.3%
Cc1ccc(NC(=O)COc2cccc(-n3cnnn3)c2)cc1S(=O)(=O)N1CCOCC1	.	?	.	.	-0.3%	13.1µM*
